Measured values from PubChem BioAssay.
Several values for one entry are separate records, joined by “and”; a condition that tells them apart may be missing. Identical values can stand only once. Activity calls are given as the source filed them.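 How the source made its calls, unless noted: active means thallium flux through the channel raised or lowered by more than 3 SD from vehicle-only wells, actives on both sides; inactive means the rest.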

Legend:
[1] = stimulators of nuclear beta-catenin in C2C12, primary screen, imaging, WNT3A-conditioned medium, mouse C2C12, NPC library (AID 1117326; in the data active means nuclear beta-catenin stimulation mostly above about 4.2%, no sharp cut-off; inactive means mostly below about 10%); conditions: stronger effect = higher value
[2] = stimulators of insulin release from INS-1E, primary screen, cell-based, 5 mM glucose, NPC library (AID 1117329;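 active means compound raises insulin release from rat beta cells at 5 mM glucose, no numeric limit stated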); conditions: rat INS-1E insulin secretion, at 10 µM, stronger effect = higher value
[3] = growth inhibition of GSK3B-pretreated HCT116 cells – cell-based, CellTiter-Glo, 0.2 to 20 µM (AID 1117336;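 active means compounds lowering colon cancer cell viability after pretreatment blocking the GSK3B kinase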); conditions: HCT116 viability after GSK3B inhibitor, at 20 µM, stronger effect = higher value
[4] = inhibition of endothelial tube formation, primary screen, imaging, VEGF stimulated, CD31 staining, tube area, NPC library (AID 1117340;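 active means compound that reduces growth-factor-driven endothelial tube area in a mixed cell culture, no cutoff stated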); conditions: VEGF-stimulated ADSC/ECFC co-culture, at 10 µM, stronger effect = higher value
[5] = glucagon-like peptide 1 release enhancers, primary assay, NCI-H716 cell line, NPC library (AID 1117341;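 active means compound raises GLP1 secretion from the human gut endocrine cells, with no numeric limit stated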); conditions: NCI-H716 cells, at 10 µM, stronger effect = higher value
[6] = HCT116 colon cancer cell growth inhibition, primary screen, CellTiter-Glo luminescence, NPC library (AID 1117342;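 active means compounds that lower survival of HCT116 colon cancer cells in the luminescence readout, no numeric limit stated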); conditions: at 20 µM (top of the series)
[7] = CellTiter-Glo luminescent readout of SW480 viability loss, NPC library primary (AID 1117343;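 active means compounds that lower viability of the colon cancer cells in the luminescence readout, with no numeric limit stated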); conditions: CellTiter-Glo luminescence; at 20 µM (top of the series)
[8] = decreased DLD-1 cellular survival, CellTiter-Glo luminescent readout, NPC compound collection, primary HTS (AID 1117346;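 active means compounds that lower survival of DLD-1 colon cancer cells in the luminescence readout, no cutoff given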); conditions: DLD-1 viability, CellTiter-Glo luminescence; at 20 µM (top of the series)
[9] = target: 6-phosphogluconate dehydrogenase, decarboxylating (Homo sapiens) (UniProt P52209); assay: 6PGD enzyme inhibitors, primary screen, biochemical, human, recombinant enzyme, NADPH absorbance (AID 1159550;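 active means at least 20% inhibition of 6-phosphogluconate dehydrogenase activity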); conditions: recombinant 6PGD, NADPH absorbance 341 nm; at 10 µM; stronger effect = higher value
6-phosphogluconate dehydrogenase, decarboxylating (Homo sapiens), sequence (P52209 whole entry, looked up): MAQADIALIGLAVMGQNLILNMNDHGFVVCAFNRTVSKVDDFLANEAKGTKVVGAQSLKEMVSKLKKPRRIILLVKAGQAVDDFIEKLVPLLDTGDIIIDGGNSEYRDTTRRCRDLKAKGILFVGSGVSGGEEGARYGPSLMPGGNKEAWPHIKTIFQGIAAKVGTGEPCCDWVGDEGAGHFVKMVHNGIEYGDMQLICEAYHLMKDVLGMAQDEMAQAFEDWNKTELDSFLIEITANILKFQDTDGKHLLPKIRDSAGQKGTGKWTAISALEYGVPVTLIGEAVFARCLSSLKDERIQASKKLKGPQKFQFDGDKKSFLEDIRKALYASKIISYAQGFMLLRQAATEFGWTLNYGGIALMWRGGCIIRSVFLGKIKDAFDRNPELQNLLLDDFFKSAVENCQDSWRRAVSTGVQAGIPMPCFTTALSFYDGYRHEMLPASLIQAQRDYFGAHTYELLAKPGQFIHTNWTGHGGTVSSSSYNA

[10] = modulation of C. elegans fzo-1 (AID 1259413; call rule not given here;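 further: fzo-1 mutant C. elegans worms in liquid wells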); conditions: C. elegans fzo-1 modulator screen, mean read-out; stronger effect = higher value
[11] = differential killing of epithelial or mesenchymal cells, primary screen, imaging, PC-3E GFP, TEM4-18 mCherry, co-culture (AID 1345086;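 active means compounds killing one labelled cell type while sparing the other, by normalised counts and ratio limits, not self-fluorescent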;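 on all read-outs here: cells exposed to compound for 72 h before imaging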;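 on red/green cell ratio (normalised): normalised mesenchymal count divided by normalised epithelial count so high means epithelial killing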); conditions: imaging cell counts, at 1 µM; for red/green cell ratio (normalised): actives lie on both sides, counts scaled to control wells, 1 = unselective
[12] = survival rescue of mitochondrial mutant cells in low glucose, primary screen, MELAS cybrids, Rieske KO mouse fibroblasts, CellTiter-Glo (AID 1508586;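 active means mean z-score across replicates of 1.96 or higher in either the MELAS or the Rieske mutant cell line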;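 further: z relative to plate mean and SD of compound and empty wells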)
[13] = target: NAD(+) hydrolase SARM1 (Homo sapiens) (UniProt Q6SZW1); assay: SARM1 TIR NADase inhibitors, cell lysate, NAD-Glo luminescence (AID 1508614;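 active means compound whose remaining NAD level is above about 45 nM, limit read from the data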); conditions: SAM-TIR HEK293T lysate NADase, at 1 µM, stronger effect = higher value
NAD(+) hydrolase SARM1 (Homo sapiens), sequence (Q6SZW1 whole entry, looked up, the tested form may be a part): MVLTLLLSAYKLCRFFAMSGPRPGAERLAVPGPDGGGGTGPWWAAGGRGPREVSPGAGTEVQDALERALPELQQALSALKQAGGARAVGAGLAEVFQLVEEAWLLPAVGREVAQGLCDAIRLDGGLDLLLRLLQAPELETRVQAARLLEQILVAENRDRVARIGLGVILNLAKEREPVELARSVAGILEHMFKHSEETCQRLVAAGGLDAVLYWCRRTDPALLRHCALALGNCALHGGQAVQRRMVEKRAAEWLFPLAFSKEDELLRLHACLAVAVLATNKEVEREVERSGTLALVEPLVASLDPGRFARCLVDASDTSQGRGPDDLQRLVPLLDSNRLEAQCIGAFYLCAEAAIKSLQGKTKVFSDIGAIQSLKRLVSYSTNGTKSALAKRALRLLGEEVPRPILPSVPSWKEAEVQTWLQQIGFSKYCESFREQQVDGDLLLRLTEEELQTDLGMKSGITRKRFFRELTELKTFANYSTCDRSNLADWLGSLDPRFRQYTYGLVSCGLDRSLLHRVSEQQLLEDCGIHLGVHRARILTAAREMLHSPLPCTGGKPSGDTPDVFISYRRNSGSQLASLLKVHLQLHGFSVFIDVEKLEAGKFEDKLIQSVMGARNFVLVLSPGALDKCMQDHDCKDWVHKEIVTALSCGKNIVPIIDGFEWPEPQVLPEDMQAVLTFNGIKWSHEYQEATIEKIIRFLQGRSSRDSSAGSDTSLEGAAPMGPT

[14] = target: Mitogen-activated protein kinase 7 (Homo sapiens) (UniProt Q13164); assay: ERK5 transactivation activators in reporter cells, primary screen, cell-based, HTS (AID 1508626;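 active means luciferase signal above three times the same-plate solvent-only control wells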;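 further: luciferase driven by Gal4-ERK5 fusion binding five Gal4 sites before minimal TATA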); conditions: HeLa Gal4-ERK5 transactivation, 18 h, at 5 µM, stronger effect = higher value
Mitogen-activated protein kinase 7 (Homo sapiens), sequence (Q13164 whole entry, looked up, the tested form may be a part): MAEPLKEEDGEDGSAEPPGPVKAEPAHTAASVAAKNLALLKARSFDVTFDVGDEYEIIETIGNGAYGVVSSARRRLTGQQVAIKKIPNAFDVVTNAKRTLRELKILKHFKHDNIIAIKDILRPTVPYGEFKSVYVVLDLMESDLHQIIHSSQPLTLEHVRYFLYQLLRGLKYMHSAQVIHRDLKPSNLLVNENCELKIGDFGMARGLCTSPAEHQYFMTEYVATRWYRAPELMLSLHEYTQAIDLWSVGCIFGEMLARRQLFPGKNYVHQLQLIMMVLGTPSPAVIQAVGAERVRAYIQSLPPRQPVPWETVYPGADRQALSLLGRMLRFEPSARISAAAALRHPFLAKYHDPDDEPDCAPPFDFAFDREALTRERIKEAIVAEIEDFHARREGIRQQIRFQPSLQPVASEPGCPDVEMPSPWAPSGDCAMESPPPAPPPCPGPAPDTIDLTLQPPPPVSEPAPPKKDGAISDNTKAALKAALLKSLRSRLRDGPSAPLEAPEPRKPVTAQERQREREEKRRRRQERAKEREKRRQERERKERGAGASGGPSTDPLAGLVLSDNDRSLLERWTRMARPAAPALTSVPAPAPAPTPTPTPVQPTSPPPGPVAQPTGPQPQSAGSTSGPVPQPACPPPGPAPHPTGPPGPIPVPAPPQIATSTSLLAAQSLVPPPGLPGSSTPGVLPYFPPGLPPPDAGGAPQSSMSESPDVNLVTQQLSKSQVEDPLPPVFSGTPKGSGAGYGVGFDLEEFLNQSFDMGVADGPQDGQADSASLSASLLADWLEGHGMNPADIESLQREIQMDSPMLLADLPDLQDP

F380Y = assay: modulators of BK channel variants, profiling panel, selectivity assay, cell-based, U2OS BacMam, thallium flux, beta subunits (AID 1259406); conditions: at 30 µM;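 further: initial slope of Thallos dye fluorescence rise after thallium is added; log ratio against the mean of 0.3% DMSO vehicle wells on the same plate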
F380Y/beta1 = assay: as above; conditions: at 30 µM
F380Y/beta2Delta = assay: as above; conditions: at 30 µM
[15] = sensitizers of A549 cells to miR-34 induction, primary screen, imaging, A549 dox-inducible miR-34, nuclei and caspase counts (AID 1347080;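 active means compounds whose cell count with miR-34 switched on is under 0.7 times the count with it off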); conditions: A549 miR-34 inducible, Hoechst nuclei count, 48 h
[16] = measured here: epithelial PC-3E GFP cell survival
[17] = measured here: mesenchymal TEM4-18 mCherry cell survival
[18] = MELAS cybrid survival, CellTiter-Glo 48 h, stronger effect = higher value
[19] = Rieske KO mouse fibroblast survival, CellTiter-Glo 72 h

CC(COc1ccccc1)N(CCCl)Cc1ccccc1 (stereo not drawn)
0.469 and 0.0989 and -0.341: z-score [12, 19]
inactive: nuclear beta-catenin stimulation ([1]; at 10 µM) 1.1% | insulin secretion stimulation [2] 2.8% | viability decrease [3] -32.1% | tube area decrease [4] 7% | GLP1 secretion stimulation [5] 3.8% | inhibition of viability [6] -3.6% | viability decrease (inhibition) [7] 13% | viability decrease (inhibition) [8] -2.9% | inhibition [9] 0.0837% | mean signal [10] 239 | red/green cell ratio (normalised) [11] 1.22 | z-score [12, 18] -0.333 and -0.71 and -0.596 | remaining NAD [13] 10 nM | luciferase signal [14] 68 AU | log fold change Tl+ flux (F380Y) -0.0529 | log fold change Tl+ flux (F380Y/beta1) -0.00151 | log fold change Tl+ flux (F380Y/beta2Delta) -0.054
1.43: normalised cell number [11, 17]
-0.3%: nuclear beta-catenin stimulation ([1]; stimulation, at 2 µM)
1.17: normalised cell number [11, 16]

CN=C(NC#N)NCCSCc1nc[nH]c1C
1.01: normalised cell number [11, 16]
1.05: normalised cell number [11, 17]
inactive: nuclear beta-catenin stimulation ([1]; at 10 µM) 0.2% | insulin secretion stimulation [2] 1.3% | viability decrease [3] 10.8% | tube area decrease [4] -5.8% | GLP1 secretion stimulation [5] -0.3% | inhibition of viability [6] 8.17% | viability decrease (inhibition) [7] 36.9% | viability decrease (inhibition) [8] 1.2% | inhibition [9] -10.7% | mean signal [10] 239 | red/green cell ratio (normalised) [11] 1.04 | z-score [12, 18] -0.132 and 0.533 and -0.0775 | remaining NAD [13] 10 nM | luciferase signal [14] 44 AU | log fold change Tl+ flux (F380Y) 0.0123 | log fold change Tl+ flux (F380Y/beta1) 0.0381 | log fold change Tl+ flux (F380Y/beta2Delta) -0.0232
-0.116 and -0.0466 and 0.0997: z-score [12, 19]
-1.1%: nuclear beta-catenin stimulation ([1]; stimulation, at 2 µM)

O=C(C1CCCCC1)N1CC(=O)N2CCc3ccccc3C2C1 (stereo not drawn)
-0.176 and 0.00765 and 0.589: z-score [12, 19]
-1.1%: nuclear beta-catenin stimulation ([1]; stimulation, at 2 µM)
inactive: nuclear beta-catenin stimulation ([1]; at 10 µM) -0.4% | insulin secretion stimulation [2] 2.5% | viability decrease [3] -3.8% | tube area decrease [4] -2.6% | GLP1 secretion stimulation [5] -2.7% | inhibition of viability [6] -11.5% | viability decrease (inhibition) [7] 19.5% | viability decrease (inhibition) [8] -16.7% | inhibition [9] -0.949% | mean signal [10] 236 | red/green cell ratio (normalised) [11] 1.48 | z-score [12, 18] -0.396 and 0.0285 and 0.65 | remaining NAD [13] 10 nM | luciferase signal [14] 32 AU | log fold change Tl+ flux (F380Y) 0.0282 | log fold change Tl+ flux (F380Y/beta1) 0.027 | log fold change Tl+ flux (F380Y/beta2Delta) 0.0335
1.42: normalised cell number [11, 17]
0.96: normalised cell number [11, 16]

CC1(C)O[C@@H]2[C@@H](CO[C@@]3(COS(N)(=O)=O)OC(C)(C)O[C@@H]23)O1
1.58: normalised cell number [11, 17]
0.627: z-score [12, 19]
1.11: normalised cell number [11, 16]
9480 and 11800: cell count ([15]; measured here: total cells with miR-34 induction, stronger effect = lower value)
0.6%: nuclear beta-catenin stimulation ([1]; stimulation, at 2 µM)
inactive: nuclear beta-catenin stimulation ([1]; at 10 µM) -1.6% | insulin secretion stimulation [2] -0.2% | viability decrease [3] -4.2% | tube area decrease [4] 14.7% | GLP1 secretion stimulation [5] -0.1% | inhibition of viability [6] -8.2% | viability decrease (inhibition) [7] -0.9% | viability decrease (inhibition) [8] -7.1% | inhibition [9] 5.76% | mean signal [10] 229 | red/green cell ratio (normalised) [11] 1.43 | fold change ([15]; stronger effect = lower value, cell number ratio, induced over uninduced) 0.931 and 0.874 | z-score [12, 18] 0.776 | remaining NAD [13] 10 nM | luciferase signal [14] 24 AU | log fold change Tl+ flux (F380Y) -0.00202 | log fold change Tl+ flux (F380Y/beta1) 0.0196 | log fold change Tl+ flux (F380Y/beta2Delta) 0.0184
10200 and 13500: cell count ([15]; measured here: total cells without miR-34 induction)
1.93 and 6.61: fold change ([15]; measured here: relative caspase fold change +Dox/-Dox)
